Reference: ChEMBL document CHEMBL3433997, “St. Jude Leishmania screening dataset” (2016)

How the values were obtained:
Assay type in all cases: functional
[1] = biological target: Solute carrier family 2, facilitated glucose transporter member 1 (Homo sapiens) (UniProt P11166); assay: ST_JUDE_LEISH: Cytotoxicity at 2uM final concentration against transgenic Leishmania Mexicana promastigotes LmGLUT1 that are glucose transport deficient and complemented with the human glucose transporter GLUT1. Activity is measured by DNA content using SYBR green in vitro
Chain of Solute carrier family 2, facilitated glucose transporter member 1 (Homo sapiens) (P11166 whole entry): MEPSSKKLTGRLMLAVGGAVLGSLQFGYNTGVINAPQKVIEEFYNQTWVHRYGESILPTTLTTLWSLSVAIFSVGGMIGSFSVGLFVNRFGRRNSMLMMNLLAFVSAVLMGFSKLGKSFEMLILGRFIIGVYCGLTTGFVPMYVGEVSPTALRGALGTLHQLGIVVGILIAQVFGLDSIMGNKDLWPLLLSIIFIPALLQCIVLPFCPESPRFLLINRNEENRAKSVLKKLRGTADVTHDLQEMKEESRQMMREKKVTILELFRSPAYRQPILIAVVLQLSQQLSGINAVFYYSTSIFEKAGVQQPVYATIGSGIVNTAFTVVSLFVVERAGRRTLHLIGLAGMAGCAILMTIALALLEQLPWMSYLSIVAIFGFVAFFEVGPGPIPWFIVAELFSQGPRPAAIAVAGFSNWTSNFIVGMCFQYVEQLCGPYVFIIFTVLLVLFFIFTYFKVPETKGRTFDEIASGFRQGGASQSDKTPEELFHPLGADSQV

[2] = biological target: Hexose transporter 1 (Plasmodium falciparum) (UniProt O97467); assay: ST_JUDE_LEISH: Cytotoxicity at 2uM final concentration against transgenic Leishmania Mexicana promastigotes LmPfHT that are glucose transport deficient and complemented with the Plasmodium falciparum hexose transporter. Activity is measured by DNA content using SYBR green in vitro
[3] = biological target: Glucose transporter (Leishmania mexicana) (UniProt O61059); assay: ST_JUDE_LEISH: Cytotoxicity at 2uM final concentration against transgenic Leishmania Mexicana promastigotes LmGT2 that are glucose transport deficient and complemented with the L. Mexicana glucose transporter 2. Activity is measured by DNA content using SYBR green in vitro

| SMILES | inhibition [1] | inhibition [2] | inhibition [3] |
| --- | --- | --- | --- |
| O=[N+]([O-])c1cccc(-c2ccc(C=NNc3cc(N4CCCC4)nc(N4CCCC4)n3)o2)c1 | 3.39% | 3.17% | 3.82% |
| O=C(N[C@H]1CCN(Cc2ccc(OCCN3CCNCC3)c(Br)c2)C1)c1ccc(Cl)c(Cl)c1 | 0.35% | 0.16% | 1.51% |
| COc1cc(CNC2Cc3ccccc3C2)ccc1Oc1ccc2nc[nH]c2c1 | 2.66% | 0.67% | 0.95% |
| COc1ccc2nccc([C@@H](O)CN3CCC(NCc4cc5cc(C)ccc5s4)CC3)c2c1 | 31.5% | 46% | 21.9% |
| C[C@@H](NC(=O)NC(CCN1CCC2(CC1)CN(S(C)(=O)=O)c1ccccc12)c1ccc(Cl)c(Cl)c1)c1ccccc1 (stereo partly specified) | 0.39% | 4.43% | -3.56% |
| Cc1cccc2nc(-c3cccc(-c4ccc(CNCCCN5CCCC5=O)cc4)c3)[nH]c12 | 9.26% | 6.82% | 6.5% |
| Clc1ccc(CNc2ccnc(NCc3cccnc3N3CCCC3)n2)c(Cl)c1 | 12.9% | 7.88% | 3.44% |
| COc1ccc(CN(C)CCOc2ccc(NC(=O)c3cccc4c(=O)c5cc(SC)ccc5[nH]c34)cc2)cc1OC | 10.2% | 8.45% | 3.5% |
| CC1(C)OC[C@]2(C)[C@@H](CC[C@]3(C)C4=CC(=O)CCC4CC[C@@H]23)O1 (stereo partly specified) | 0.57% | 1.6% | 2.59% |
| Cc1ccc2nc(Cl)c3cc(C(=O)NCCCN4CCCC4)sc3c2c1 | 8.7% | 10.2% | 9.6% |
| COc1cc(F)c2ncc(F)c([C@@H](O)CN3CCC(NCc4cc5c(cn4)OCCO5)CC3)c2c1 | 1.43% | 2.18% | 2.06% |
| N#Cc1ccc(C(=O)NC2CCN(CCCCCNC(=O)/C=C/c3ccc(Cl)c(Cl)c3)CC2)cc1 | 0.08% | 1.46% | -1.31% |
| COc1ccc(-c2nonc2NC(=O)c2ccc(C(C)(C)C)cc2)cc1OC | -0.32% | 0.21% | -0.16% |
| Cc1cc(N[C@@H](Cc2ccccc2)C(=O)NCc2cccc(F)c2)nc(NCc2ccccc2C)n1 | 5.14% | 4.67% | 3.17% |
| CS(=O)(=O)c1cccc(-c2cnc(N)c3cc(-c4cccc(F)c4)ccc23)c1 | 1.57% | 1.63% | 0.94% |
| c1ccc(-c2ccc(CNCCCNc3nc4ccccc4[nH]3)cc2)cc1 | 4.26% | 9.56% | 6.92% |

| SMILES | inhibition [1] | inhibition [2] | inhibition [3] |
| --- | --- | --- | --- |
| Cc1[nH]c(C)c(-c2ccc(Nc3ccc(C(F)(F)F)cn3)cc2)c(=O)c1Br | 2.7% | 5.96% | 3.17% |
| COc1ccc(Cl)cc1N1CCN(CCCNC(=O)c2ccc(-c3nc4cc(Cl)c(C)cc4[nH]3)s2)CC1 | 4.06% | 1.78% | 1.42% |
| N#Cc1cccc(C(O)C2CN(CCC3CCCCC3)CCC2(O)c2ccccc2)c1 (stereo unspecified) | -1.82% | -0.13% | 2.48% |
| CCn1c(C)cc(C=C2SC(=Nc3ccccc3)NC2=O)c1C | 6.88% | 4.18% | 2.93% |
| CN1CCCN(Cc2ccc(-c3cccc(NC(=O)c4cccc(Cl)c4)c3)cc2)CC1 | 16.5% | 9.2% | 9.24% |
| Cc1c(F)cc(C(=O)NC2CC2)cc1-c1ccc2c(cnn2S(=O)(=O)c2ccc(C#N)cc2)c1 | -0.7% | 1.11% | 0.73% |
| O=c1nc(NCCCCCN2CCC(c3c[nH]c4ccccc34)CC2)[nH]cc1Cc1ccc(Cl)c(Cl)c1 | 2.65% | 2.12% | 2.08% |
| CC(C)CCNc1nc(NCCc2ccccc2)c2cc(O)ccc2n1 | 7.05% | 3.99% | -2.18% |
| COc1ccccc1C1CCN(C2CCC(NC(=O)/C=C/c3ccc(OC(F)(F)F)cc3)CC2)CC1 (stereo unspecified) | 0.94% | 1.54% | 2.36% |
| COc1ccc(N2CCN(CCCCNC(=O)c3ccc(NC(=O)c4cc(C(F)(F)F)cc(C(F)(F)F)c4)cc3)CC2)cc1OC | 1.59% | 2.48% | 2.71% |
| Nc1c2ccccc2nc2cc(Cl)ccc12 | 3.29% | 1.91% | 1.91% |
| CCOC(=O)C1=C(C)N=c2sc(=Cc3ccccc3O)c(=O)n2C1c1ccc(OC)c2ccccc12 (stereo unspecified) | -1.25% | -0.06% | -1.57% |
| Cc1cccc2nc(-c3cccc(-c4cccc(CNC(C)C)c4)c3)[nH]c12 | -0.63% | 0.85% | 0.35% |
| Oc1ccc(CCNc2nc(NCCCOc3ccccc3-c3ccncc3)nc(N3CCNCC3)n2)cc1 | 3.68% | 5.15% | 5.3% |
| COc1ccc(NC(=O)/C=C/c2ccccc2Cl)cc1OCCN1CCC(N2CCCCC2)CC1 | 7.74% | 7.17% | 7.17% |
| Cc1noc(C)c1CN1CCCN(c2ccc3c(c2)CCN(Cc2ccc(-c4ncc[nH]4)cc2)CC3)CC1 | 1.29% | 3.6% | 1.65% |
